PubChem BioAssay AID602248 (The Scripps Research Institute Molecular Screening Center, 2012)
The whole screen tested about 360,000 compounds, of which about 1,700 (0.47%) were called active. No stated cut-off is given here; in the data, active means activation above about 15%; inactive means the rest. The sample as a whole holds a higher share of actives than the screen did.

Test: counter-screen for M1 agonists: effect in parental CHO-K1 cells (AID 602248);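 further: untransfected CHO-K1 host cells lacking M1 receptor as counterscreen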
Settings: Fluo-8 calcium fluorescence, at 3 µM, hits give high values

Structure (SMILES)	activation
CCCCCCCCCCCCn1ccc(=N)cc1	31.4% (active)
CCCn1c(C(=O)c2ccccc2OC)nc2ccccc21	-0.18% (inactive)
CC(C)N(CC#CCC1(O)c2ccccc2-c2ccccc21)C(C)C	0.55% (inactive)
N=c1ccccn1Cc1ccccc1	15.6% (active)
O=C(CCNS(=O)(=O)c1ccccc1)Nc1ccc(Cl)cc1C(=O)c1ccccc1	16% (active)
CCOC(=O)CC1=C(C(=O)OCC)C2(C(=O)N1)C(C(=O)OC)=C(N)Oc1ccccc12 (stereo not given)	-0.01% (inactive)
CN(C)C(=O)Oc1ccc(OCc2cccc[n+]2C)cc1	-0.29% (inactive)
CNC(=O)Nc1ccc(C(O)(C(=O)OC)C(F)(F)F)cc1 (stereo not given)	1.17% (inactive)
Cc1cc(C(=O)OCC(=O)Nc2c(F)cccc2F)c(C)n1C1CC1	0.33% (inactive)
CC1=C2C(=O)C3C(CC=C4CC(OC5OC(O)C(O)C(O)C5CO)CCC43C)C2CCC12OC1CC(C)CNC1C2C (stereo not given)	1.23% (inactive)
O=C(COC(=O)c1ccccc1)Nc1ccc(Cl)cc1C(=O)c1ccccc1	0.05% (inactive)
O=C1NC(=O)C(CCc2ccccn2)(Cc2cccc(Cl)c2Cl)C(=O)N1c1ccc(Br)cc1 (stereo not given)	4.3% (inactive)
CCN1CCN(c2nc3c(c(=O)[nH]2)CCC3)CC1	0.18% (inactive)
COC(=O)C1=C(c2cccc(OCc3ccccc3)c2)C[C@@H]2CC[C@H]1N2C(=O)NNCc1ccccc1	0.39% (inactive)
CN1CCN(C(=S)SCC(=O)Nc2ccc(Cl)cc2C(=O)c2ccccc2)CC1	3.53% (inactive)
